Values joined by “and” are separate entries in the source; they are usually repeats but may differ in a detail not shown here. Equal entries are not always repeated. Inconclusive results are not listed. Active and inactive are the calls of the source.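 Rule for the calls, unless noted: active = normalized viability below 100% at a tested concentration; inactive = the rest.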
Tests used:
[1] = kinase inhibitors against Plasmodium liver-stage infection, cell-based, known kinase inhibitor set, luminescence, hepatoma host viability (AID 624392; call rule not given here;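 note: infected cells incubated roughly two days before readout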); settings: Plasmodium liver stage in hepatoma cells, luciferase luminescence, concentration not given here; liver cell % of control: measured here: host liver cell viability; parasite % of control: stronger effect = lower value
[2] = modulators of glucocorticoid suppression of NF-kB, cell-based, luciferase, IL-1B stimulus, dexamethasone (AID 624486; call rule not given here;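 for percent of negative control (+Dex): 100% = mean signal of vehicle control wells on the plate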); settings: NF-kB luciferase reporter, IL-1B + dexamethasone, luminescence; percent of negative control (+Dex): actives lie on both sides, concentration not given here; z-score: measured here: IL-1B alone, no Dex
[3] = kinase inhibitors altering Pseudomonas killing of worms, whole organism (AID 651566; call rule not given here;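 note: tested at 14 µM; sign flipped so higher z means a lower ratio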); settings: C. elegans killed by P. aeruginosa, survival ratio
[4] = activators of macrophage pro-inflammatory response, cell-based, murine, luminescence (AID 652131; call rule not given here); settings: murine macrophage pro-inflammatory reporter, stronger effect = higher value
[5] = molecular target: Cellular tumor antigen p53 (Homo sapiens) (UniProt P04637); test: kinase inhibitors altering GFP-p53 stability in HPV16-positive cells, imaging, known kinase inhibitor set, EGFP/DsRed ratio (AID 1053116; call rule not given here;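 note: cells exposed to compounds for 24 h at 37 °C before reading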); settings: stronger effect = higher value; EGFP object count: measured here: GFP-p53 positive objects count
[6] = IRF3 reporter activation in THP-1 macrophages, cell-based, PMA-stimulated THP-1, luminescence (AID 1053176; call rule not given here); settings: PMA-differentiated THP-1, IRF3 reporter luminescence; stronger effect = higher value
[7] = survival rescue of mitochondrial mutant cells in low glucose, primary screen, MELAS cybrids, Rieske KO mouse fibroblasts, CellTiter-Glo (AID 1508586;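 active = mean z-score across replicates of 1.96 or higher in either the MELAS or the Rieske mutant cell line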;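 note: z relative to plate mean and SD of compound and empty wells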)
[8] = growth inhibition of DIPG glioma cells, dose response, cell-based, SU-DIPG-XVII, MIPE5.0, CellTiter-Glo, qHTS (AID 1347060; cut-off not given, nearly all actives have AC50 up to about 26 µM); settings: SU-DIPG-XVII viability, CellTiter-Glo ATP luminescence
[9] = growth inhibition of DIPG glioma cells, dose response, cell-based, SU-DIPG-XIII, MIPE4.0, CellTiter-Glo, qHTS (AID 1347061; cut-off not given, nearly all actives have AC50 up to about 37 µM;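 note: cells exposed to compound for 48 hours before readout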); settings: SU-DIPG-XIII viability, CellTiter-Glo ATP luminescence
[10] = growth inhibition of DIPG glioma cells, dose response, cell-based, JHH-DIPG-1, MIPE4.0, CellTiter-Glo, qHTS (AID 1347062; cut-off not given, nearly all actives have AC50 up to about 27 µM); settings: JHH-DIPG-1 viability, CellTiter-Glo ATP luminescence
[11] = growth inhibition of DIPG glioma cells, dose response, cell-based, SU-DIPG-IV, MIPE4.0, CellTiter-Glo, qHTS (AID 1347063; cut-off not given, nearly all actives have AC50 up to about 30 µM;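 note: compound exposure lasted 48 hours before the viability readout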); settings: SU-DIPG-IV viability, CellTiter-Glo ATP luminescence
[12] = viability loss in pontine glioma line – cell-based, SU-DIPG-XXV, MIPE5.0, CellTiter-Glo, qHTS, dose response (AID 1347065; cut-off not given, nearly all actives have AC50 up to about 26 µM;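 note: cells exposed to compound for 48 hours before ATP readout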); settings: CellTiter-Glo ATP luminescence
[13] = SU-DIPG-VI glioma cell viability, MIPE4.0 library, CellTiter-Glo luminescence, qHTS (AID 1347066; cut-off not given, nearly all actives have AC50 up to about 30 µM;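 note: cells exposed to compound for 48 hours before readout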); settings: CellTiter-Glo ATP luminescence
[14] = SU-DIPG-XXV glioma cell viability, MIPE5.0 library, qHTS (AID 1347068; cut-off not given, nearly all actives have IC50 up to about 30 µM)
[15] = modifiers of HSF1 nuclear foci, imaging, Selleck Cancer Library (AID 1347162; in the data active = plate-normalised HSF1 focus index below about 0.46); settings: human cells, at 10 µM; SSMD: measured here: HSF1 foci SSMD mean; cell count: measured here: cell number; plate-normalised HSF1 focus index: stronger effect = lower value
[16] = ovarian cancer cell viability with rucaparib, profiling panel, oncology-focused library, rucaparib conditional (AID 1508598); settings: patient-derived ovarian cancer cells, CellTiter-Glo viability, 144 h, stronger effect = lower value
[17] = viability rescue of complex I mutant cybrids, primary screen, cell-based, galactose medium, ATP luminescence (AID 1645843;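 active = z-score of at least 1.8 in each of two replicates, scored against plate mean and spread of sample wells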;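 note: positive z means more ATP and so rescue of galactose-driven cybrid death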); settings: complex I mutant cybrid cells, 72 h, stronger effect = higher value
[18] = MELAS cybrid survival, CellTiter-Glo 48 h, stronger effect = higher value
[19] = Rieske KO mouse fibroblast survival, CellTiter-Glo 72 h

Cellular tumor antigen p53 (Homo sapiens), sequence (P04637 whole entry, looked up): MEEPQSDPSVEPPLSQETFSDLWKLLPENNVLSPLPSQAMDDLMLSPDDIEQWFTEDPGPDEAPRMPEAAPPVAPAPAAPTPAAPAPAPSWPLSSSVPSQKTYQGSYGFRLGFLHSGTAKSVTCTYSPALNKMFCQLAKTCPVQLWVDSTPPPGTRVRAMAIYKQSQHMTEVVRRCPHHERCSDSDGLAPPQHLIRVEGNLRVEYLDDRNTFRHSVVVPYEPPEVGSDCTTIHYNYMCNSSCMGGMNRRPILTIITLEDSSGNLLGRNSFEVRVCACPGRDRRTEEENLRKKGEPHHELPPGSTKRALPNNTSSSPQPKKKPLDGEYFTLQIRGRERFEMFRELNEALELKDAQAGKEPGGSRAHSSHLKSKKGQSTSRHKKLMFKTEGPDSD

CC(=O)Nc1cccc(C#Cc2cncnc2Nc2ccc(OCc3cccc(F)c3)c(Cl)c2)c1
-0.925: z-score [2]
111%: liver cell % of control [1]
inactive: parasite % of control [1] 108% | percent of negative control (+Dex) [2] 89.5% | z-score [3] 0.045 | z-score [4] -0.803 | EGFP/DsRed ratio [5] 0.169 | fraction signal [6] 0.0085 | z-score [7, 18] -0.744
3.5: EGFP object count [5]
0.00771: z-score [7, 19]

OCCCNc1nccc(-c2c(-c3ccc(F)cc3)nn3cc(C(F)(F)F)ccc23)n1
inactive: parasite % of control [1] 77.5% | percent of negative control (+Dex) [2] 106% | z-score [3] 0.765 | z-score [4] 0.66 | EGFP/DsRed ratio [5] 0.0239 | fraction signal [6] -0.0065 | z-score [7, 18] -0.607
2: EGFP object count [5]
1.02: z-score [2]
0.0984: z-score [7, 19]
124%: liver cell % of control [1]

NC(=O)c1ccc(Oc2nccc(-c3c(-c4ccc(F)cc4)ncn3C3CCNCC3)n2)cc1
-0.477: z-score [7, 19]
8.5: EGFP object count [5]
89.2%: liver cell % of control [1]
inactive: parasite % of control [1] 144% | percent of negative control (+Dex) [2] 96% | z-score [3] 0.14 | z-score [4] 0.154 | EGFP/DsRed ratio [5] 0.173 | fraction signal [6] -0.008 | z-score [7, 18] 0.243
0.125: z-score [2]

NC(=O)c1ccc(-c2nc(-c3ccc4c(c3)OCO4)c(-c3ccccn3)[nH]2)cc1
0.215: z-score [2]
92.1%: liver cell % of control [1]
inactive: parasite % of control [1] 99.9% | percent of negative control (+Dex) [2] 92% | z-score [3] -0.47 | z-score [4] 5.36 | EGFP/DsRed ratio [5] 0.161 | fraction signal [6] -0.007 | outcome [8] | outcome [9] | outcome [10] | outcome [11] | outcome [12] | outcome [13] | outcome [14] | plate-normalised HSF1 focus index [15] 1.06 | z-score [7, 18] -0.87 and -0.497 | viability ([16]; at 0.000305 µM, OCI-C5x cells, with rucaparib 10 µM, 100% = cells with rucaparib alone) 134% | viability ([16]; at 0.000305 µM, OCI-C5x cells, without rucaparib) 138% | viability ([16]; at 0.000305 µM, OCI-P5x cells, with rucaparib 20 µM, 100% = cells with rucaparib alone) 116% | viability ([16]; at 0.000305 µM, OCI-P5x cells, without rucaparib) 105% | viability ([16]; at 0.00122 µM, OCI-C5x cells, with rucaparib 10 µM, 100% = cells with rucaparib alone) 135% | viability ([16]; at 0.00122 µM, OCI-C5x cells, without rucaparib) 143% | viability ([16]; at 0.00122 µM, OCI-P5x cells, with rucaparib 20 µM, 100% = cells with rucaparib alone) 110% | viability ([16]; at 0.00122 µM, OCI-P5x cells, without rucaparib) 103% | viability ([16]; at 0.00488 µM, OCI-C5x cells, with rucaparib 10 µM, 100% = cells with rucaparib alone) 139% | viability ([16]; at 0.00488 µM, OCI-C5x cells, without rucaparib) 135% | viability ([16]; at 0.00488 µM, OCI-P5x cells, with rucaparib 20 µM, 100% = cells with rucaparib alone) 108% | viability ([16]; at 0.0195 µM, OCI-C5x cells, with rucaparib 10 µM, 100% = cells with rucaparib alone) 136% | viability ([16]; at 0.0195 µM, OCI-C5x cells, without rucaparib) 143% | viability ([16]; at 0.0195 µM, OCI-P5x cells, with rucaparib 20 µM, 100% = cells with rucaparib alone) 112% | viability ([16]; at 0.0195 µM, OCI-P5x cells, without rucaparib) 101% | viability ([16]; at 0.0781 µM, OCI-C5x cells, with rucaparib 10 µM, 100% = cells with rucaparib alone) 130% | viability ([16]; at 0.0781 µM, OCI-C5x cells, without rucaparib) 147% | viability ([16]; at 0.0781 µM, OCI-P5x cells, with rucaparib 20 µM, 100% = cells with rucaparib alone) 106% | viability ([16]; at 0.313 µM, OCI-C5x cells, with rucaparib 10 µM, 100% = cells with rucaparib alone) 130% | viability ([16]; at 0.313 µM, OCI-C5x cells, without rucaparib) 146% | viability ([16]; at 0.313 µM, OCI-P5x cells, with rucaparib 20 µM, 100% = cells with rucaparib alone) 105% | viability ([16]; at 0.313 µM, OCI-P5x cells, without rucaparib) 102% | viability ([16]; at 1.25 µM, OCI-C5x cells, with rucaparib 10 µM, 100% = cells with rucaparib alone) 146% | viability ([16]; at 1.25 µM, OCI-C5x cells, without rucaparib) 153% | viability ([16]; at 1.25 µM, OCI-P5x cells, with rucaparib 20 µM, 100% = cells with rucaparib alone) 114% | viability ([16]; at 5 µM, OCI-C5x cells, with rucaparib 10 µM, 100% = cells with rucaparib alone) 198% | viability ([16]; at 5 µM, OCI-C5x cells, without rucaparib) 187% | viability ([16]; at 5 µM, OCI-P5x cells, with rucaparib 20 µM, 100% = cells with rucaparib alone) 102% | z-score [17] -0.03
-0.512 and 0.389: z-score [7, 19]
7590: cell count [15]
active: viability ([16]; at 0.00488 µM, OCI-P5x cells, without rucaparib) 99.5% | viability ([16]; at 0.0781 µM, OCI-P5x cells, without rucaparib) 94.4% | viability ([16]; at 1.25 µM, OCI-P5x cells, without rucaparib) 92.1% | viability ([16]; at 5 µM, OCI-P5x cells, without rucaparib) 93.9%
0.986: SSMD [15]
5.5: EGFP object count [5]

— PubChem BioAssay
